Source: PubChem (National Center for Advancing Translational Sciences (NCATS))
Sm TGR inh = qHTS Assay for the Inhibitors of Schistosoma Mansoni Peroxiredoxins; hit rate 3% among 360,000; purified TGR, DTNB reduction, TNB absorbance 405 nm; Schistosoma mansoni thioredoxin glutathione reductase (TGR), Q962Y6; AID 485364, 2010; Potency, µM (highest dose often 114 µM), actives largely listed as inhibitors; further: nearly all actives have a fitted effect of over 60% in size
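First, TGR (20 nM dispensed) and NADPH were mixed with compound. Second, a 15 min room-temperature incubation followed. Third, further NADPH and then DTNB were added to start the reaction. Finally, TNB absorbance was monitored kinetically.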
RE007 growth inh = qHTS Assay for Inhibitors of the HIV-1 protein Vpr; Potency, µM (titrated, usually from 92.2 µM), actives largely listed as inhibitors; S. pombe RE007 Vpr strain, BacTiter-Glo ATP luminescence, 24 h; hit rate 0.21% among 360,000; active means well fitted falling curve with a large enough effect; inconclusive means small, poorly fitted or top-dose-only effect; inactive means no such curve, though single readings can be large or run the other way; further: nearly all actives have a fitted effect of over 50% in size
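Fission yeast RE007 carrying one integrated HIV-1 vpr copy, seeded at OD 0.01 in PMG+AL medium with 23 nL pinned compound. Grown 24 h at 30 degrees; viability read by BacTiter-Glo luminescence after 5 min.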
AmpC inh detg = qHTS Inhibitors of AmpC Beta-Lactamase (assay with detergent); hit rate 0.041% among 370,000; P00811; AID 485294, 2010; AmpC hydrolysis of nitrocefin, absorbance 480 nm, 0.01% Triton; Potency, µM (highest dose often 114 µM), actives largely listed as inhibitors; further: nearly all actives have a fitted effect of over 25% in size
Target sequence (P00811 whole entry, looked up): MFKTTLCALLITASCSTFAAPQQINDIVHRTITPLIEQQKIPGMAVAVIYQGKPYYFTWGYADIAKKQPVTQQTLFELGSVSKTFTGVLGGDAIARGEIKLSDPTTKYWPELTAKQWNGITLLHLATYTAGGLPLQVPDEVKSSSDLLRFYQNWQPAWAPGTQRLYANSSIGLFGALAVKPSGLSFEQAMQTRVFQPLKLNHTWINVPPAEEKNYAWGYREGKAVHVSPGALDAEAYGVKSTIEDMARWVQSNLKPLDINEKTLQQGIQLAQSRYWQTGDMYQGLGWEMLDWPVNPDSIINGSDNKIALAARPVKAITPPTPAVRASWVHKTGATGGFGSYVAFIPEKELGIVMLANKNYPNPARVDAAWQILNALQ
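20 mM phosphate pH 7.0 + 0.01% (detergent screen) or 0.0001% Triton X-100; 5.3 nM AmpC reagent; cpd preinc 15 min RT; nitrocefin (800 uM stock) to start; A480 q20 s × 4 min; Activity was normalised to no-enzyme and no-compound control wells.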
Giardia FBPA inh = qHTS Assay for Inhibitors of Fructose-1,6-bisphosphate Aldolase from Giardia Lamblia; purified Giardia FBPA; Potency, µM (titrated, usually from 59.6 µM), hits mostly inhibitors; hit rate 0.71% among 290,000; AID 2451, 2010; further: nearly all actives have a fitted effect of over 55% in size
Target sequence (A8B2U2 whole entry, looked up): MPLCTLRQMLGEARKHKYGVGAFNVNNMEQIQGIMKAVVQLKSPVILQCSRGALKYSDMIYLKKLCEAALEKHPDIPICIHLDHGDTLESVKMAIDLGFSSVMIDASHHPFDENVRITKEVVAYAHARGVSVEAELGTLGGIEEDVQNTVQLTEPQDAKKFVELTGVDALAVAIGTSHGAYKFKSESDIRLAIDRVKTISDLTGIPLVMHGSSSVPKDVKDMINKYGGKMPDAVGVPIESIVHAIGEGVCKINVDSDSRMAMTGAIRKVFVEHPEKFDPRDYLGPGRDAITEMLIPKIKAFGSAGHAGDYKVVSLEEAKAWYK
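40 nM FBPA preincubated 10 min at RT with compound (up to 57.5 uM final), then substrate plus GAPDH/TPI/NAD/arsenate coupling and diaphorase/resazurin added. Fluorescence read after 20 min at RT, 525/598 nm.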
AmpC no deterg = qHTS Inhibitors of AmpC Beta-Lactamase (assay without detergent); P00811; AmpC nitrocefin hydrolysis, absorbance 480 nm, 0.0001% Triton; Potency, µM (doses to about 57.1 µM), actives largely listed as inhibitors; hit rate 0.52% among 330,000; further: nearly all actives have a fitted effect of over 20% in size
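AmpC (5.3 nM in the dispensed reagent) in 20 mM phosphate pH 7.0 with 0.01% (detergent screen) or 0.0001% Triton X-100 was preincubated with compounds for 15 min at room temperature. Nitrocefin was then added from an 800 uM solution, and hydrolysis was followed at 480 nm.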
A number is an active result; . = inactive; ? = inconclusive; / = no result given; [ ] = remark or other dose. Only some compounds are listed: those with a hit (about 3.4% of all), similar ones and a draw of the others. Unless noted, the call rests on the fitted dose curve; in most records, active means well fitted curve in the direction sought with a large enough effect; inconclusive means small, poorly fitted or top-dose-only effect, or another doubt; inactive means no such curve, though single readings can be large; an effect the other way counts as inactive or inconclusive.

SMILES	Sm TGR inh	RE007 growth inh	AmpC inh detg	Giardia FBPA inh	AmpC no deterg
BrC(=C\c1ccccc1)/C=N/Nc1nc2ccccc2[nH]1	20µM	.	.	?	.
CCc1ccc(NC(=O)c2ccc(OC)c([N+](=O)[O-])c2)cc1	.	.	.	.	.
CSc1nnc2c3cc(F)ccc3n(C)c2n1	.	.	.	.	.
COc1ccc(NC(=S)NC(NC(=O)CF)C(Cl)(Cl)Cl)c([N+](=O)[O-])c1 (stereo not given)	40µM	.	?	.	.
CC1CCCC(NC(=O)C2CCC(CNc3c(N4CCCCC4)c(=O)c3=O)CC2)C1C (stereo not given)	.	.	.	.	.
O=[N+]([O-])c1c(NCCCO)cc(N2CCCCCC2)c2nonc12	11µM	.	.	.	.
CCOc1ccc(N2CC(NC(=O)c3cccc4ccccc34)CC2=O)cc1 (stereo not given)	.	.	?	/	31.6µM
O=C(O)c1ccccc1C(=O)N1CC=C(c2ccccc2)CC1	35.5µM	.	.	.	.
Cc1ccc(-c2nc(CS(=O)CC(=O)NC3CCCC(C)C3C)c(C)o2)cc1 (stereo not given)	45µM	.	.	/	.
Cc1ccc(S(=O)(=O)c2c(C)cc(C)nc2Cl)c(C)c1	.	.	.	.	.
NS(=O)(=O)c1cccc(NC(=O)CCSc2ccc(Cl)cc2)c1	18µM	.	?	.	.
CC(/C=C/c1ccco1)=N\NC(=O)CNc1ccc2ccccc2c1	.	.	.	?	.
Cc1cccc(NC(=O)c2ccc(-n3cccn3)c([N+](=O)[O-])c2)c1	40µM	.	.	.	.
CCOc1nc(N(C)C)nc(-n2nnc(C(C)=O)c2C)n1	.	.	.	.	.
COc1ccc(NC(=S)NC(NC(C)=O)C(Cl)(Cl)Cl)c([N+](=O)[O-])c1 (stereo not given)	.	.	.	.	.
Cc1ccccc1NC(=O)Cn1c(CCC(=O)O)ccc1-c1cccs1	40µM	.	.	.	.
O=C(O)/C=C/C(=O)c1c(-c2ccccc2)[nH]c2ccccc12	25.1µM	.	.	.	.
O=C(NCc1ccc(F)cc1)Nc1cccc([N+](=O)[O-])c1	/	.	.	.	.
O=C(O)CC(CNS(=O)(=O)c1ccccc1)c1ccccc1 (stereo not given)	.	.	?	.	2.5µM
O=C(NCc1ccco1)C1CC(c2ccccc2O)=NO1 (stereo not given)	.	.	.	.	.
CCCC(=O)NC(=S)Nc1ccc(Cl)cn1	.	.	.	.	.
CCCCCCSC1=C(C#N)C(c2ccc(C)o2)CC(=O)N1 (stereo not given)	45µM	.	.	.	.
O=C(Cn1ccc2cc(S(=O)(=O)N3CCCCC3)ccc21)NCc1ccccc1Cl	.	/	.	/	/
C/C(=C\c1cc2ccccc2o1)C1Nc2cccc3cccc(c23)N1	13µM	/	.	/	.
CC1CCCN(C(=S)SCC(=O)c2cc(Br)cc(Br)c2O)C1 (stereo not given)	.	.	.	.	.
SMILES	Sm TGR inh	RE007 growth inh	AmpC inh detg	Giardia FBPA inh	AmpC no deterg
Cc1ccc(C)c(-n2sc3ccc(F)cc3c2=O)c1	.	?	.	/	.
CCOC(=O)/C(C#N)=C\C1=C(N2CCOCC2)CC(C)(C)OC1	32µM	.	.	.	.
COc1cc(NC(=O)c2ccc(N3CCCC3=O)cc2)cc(OC)c1	/	.	/	/	.
O=C(c1ccncc1)N1CCN(S(=O)(=O)c2ccccc2F)CC1	/	.	/	/	.
O=C(Nc1ccc(Cl)cc1)[C@@H]1[C@@H]2C(=O)N(c3ccc4ccccc4c3)C(=O)[C@@H]2[C@H]2C=CC=NN21	?	.	.	.	.
CC(=O)N1CCC(=NNc2ccnc3cc(Cl)ccc23)CC1	?	.	.	.	.
COc1cc2c(cc1/C=C/C(=O)O)OC(C)C2 (stereo not given)	.	.	.	.	.
O=[N+]([O-])c1ccc(NC2CCN(Cc3ccccc3)CC2)c2ccncc12	.	.	?	.	.
CCN(CC)S(=O)(=O)c1cccc(NC(=O)Nc2cccc(C(F)(F)F)c2)c1	.	.	?	.	.
CCOc1ccc(/C=C2\SC(=O)N(CCNC(=O)C3COc4ccccc4O3)C2=O)cc1OC (stereo not given)	35µM	.	.	.	.
CC(C)(O)C1Cc2cc(/C=C/C(=O)O)c(O)cc2O1 (stereo not given)	0.224µM	?	.	.	.
COc1ccc(N=C/C=C2\C=C(c3ccccc3)OC(C)(C)O2)cc1	39.8µM	.	?	.	.
C=CCNC(=S)Nc1cccc([N+](=O)[O-])c1	31.6µM	/	.	?	.
Cc1cccc(C(=O)OCC(=O)NC(=O)c2ccccc2)c1O	50µM	.	.	/	.
CC(C)(C)C(=O)N1Cc2cc(N3CCOCC3)ccc2-n2nncc2C1	/	.	/	/	/
CCn1cc(CN2CCC(C(=O)Nc3cccc(-c4cscn4)c3)CC2)cn1	.	.	.	.	.
O=C(CNC(=O)C1CCCCC1)Nc1cc(Cl)cc(Cl)c1	.	.	.	.	.
Cc1ccc(C2C3=C(CCCC3=O)N=C3c4ccccc4C(=O)C32)cc1 (stereo not given)	.	.	.	.	18µM
CCOc1cc(C2NC(=O)N(C)C(C)=C2C(=O)OC)cc(Br)c1O (stereo not given)	50µM	.	.	.	.
CN1C(=O)N(CN2CCCCC2)C2C1N(C)C(=O)N2CN1CCCCC1 (stereo not given)	.	.	?	.	.
COc1ccccc1C(=O)N1CCN(c2nc3cc(C)cc(C)c3cc2C#N)CC1	/	.	/	/	/
CCOC(=O)c1ccc(NC(=O)C2CCCN(S(=O)(=O)c3ccc(F)cc3)C2)cc1 (stereo not given)	.	.	?	.	.
CCOC(=O)C1CCCN(Cc2nc(N)nc(Nc3ccccc3)n2)C1 (stereo not given)	.	.	.	.	.
Cc1cc(O)c(C(c2cccc(Cl)c2)N2CCN(c3ccccc3)CC2)c(=O)n1Cc1ccco1 (stereo not given)	4µM	/	.	/	/
Cc1cc(C)c(S(=O)(=O)/N=C2\C=CC(=O)C(Cl)=C2)c(C)c1	4µM	.	?	?	5µM
SMILES	Sm TGR inh	RE007 growth inh	AmpC inh detg	Giardia FBPA inh	AmpC no deterg
CCN(CC)CCCC(C)NC(=O)c1cccc(S(=O)(=O)N2CCc3ccccc32)c1 (stereo not given)	16µM	.	.	.	.
COc1ccc(OCC(=O)Nc2ccc(-c3nc4cc(Cl)ccc4o3)cc2)cc1	.	/	.	/	/
Cc1ccnc2nc(C(=O)OCC(=O)N(Cc3ccccc3)C(C)(C)C)nn12	/	.	/	/	.
O=C1NN(c2cccc(Br)c2)C(=O)/C1=C\c1ccccc1	50µM	.	.	.	.
COc1cc(C(CCN2CCCC(C)C2)c2c(OC)cc(OC)c3c(-c4ccccc4)cc(=O)oc23)cc(OC)c1OC (stereo not given)	.	.	.	.	.
Cc1ccc(CCN2CC(C(=O)NCCC(C)C)CC2=O)cc1 (stereo not given)	.	.	.	.	.
